# Measurements reported in PubChem BioAssay (Tox21).
# Records with an inconclusive call do not appear. Where a call stands in place of a potency, no number is given. Activity calls are given as the source filed them. Unless noted, calls follow the shape of the dose curve; as a rule, active = well fitted curve in the direction sought with a large enough effect in the repeat runs; inconclusive = weak or mixed curves; inactive = no such curve, though single readings can be large; an effect the other way counts as inactive or inconclusive.
# Legend:
# [1] = qHTS assay to identify small molecule antagonists of the sonic hedgehog signaling (Shh) pathway (AID 1259369; calls by dose curve; also: nearly all actives have a fitted effect of over 45% in size; also: potency is read from the fitted curve at half-maximal effect); settings: NIH/3T3 Gli1-Luc reporter, Shh antagonist, luminescence 24 h; series mostly up to 92.4 µM
# In short: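 Cells are plated and held 4hr at 37 C, compounds (DMSO) are pinned in, conditioned medium is added to stimulate the pathway, and after 24hr luciferase reagent is added for 30min before luminescence is read.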
# [2] = biological target: Estrogen receptor beta (Homo sapiens) (UniProt Q92731); experiment: qHTS assay to identify small molecule agonists of the estrogen receptor beta (ER-beta) signaling pathway (AID 1259377; active = well fitted activation curve with a large enough effect in the signal ratio in the repeat runs, not every such curve was filed as active; the % refers to the signal ratio); settings: ER-beta-UAS-bla HEK293T, beta-lactamase FRET ratio, 16 h; series mostly up to 92.4 µM
# Chain of Estrogen receptor beta (Homo sapiens) (Q92731 whole entry, looked up): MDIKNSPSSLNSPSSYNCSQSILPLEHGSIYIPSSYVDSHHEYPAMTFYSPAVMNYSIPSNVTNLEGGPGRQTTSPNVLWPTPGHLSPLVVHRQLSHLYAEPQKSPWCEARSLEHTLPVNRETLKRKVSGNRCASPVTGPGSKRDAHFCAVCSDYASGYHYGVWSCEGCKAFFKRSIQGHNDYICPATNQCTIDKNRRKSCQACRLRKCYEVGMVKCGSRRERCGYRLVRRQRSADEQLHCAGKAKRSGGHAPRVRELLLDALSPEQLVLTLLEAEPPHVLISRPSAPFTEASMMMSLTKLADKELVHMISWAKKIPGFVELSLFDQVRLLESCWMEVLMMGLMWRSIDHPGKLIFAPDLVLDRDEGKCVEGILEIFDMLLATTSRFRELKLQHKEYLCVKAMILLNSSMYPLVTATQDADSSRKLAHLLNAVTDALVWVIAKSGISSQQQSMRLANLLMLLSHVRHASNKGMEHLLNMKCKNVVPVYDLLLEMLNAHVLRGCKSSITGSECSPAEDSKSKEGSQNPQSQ
# In short: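 Reporter cells (HEK293T, ER-beta-UAS-bla) receive compounds or DMSO after a 6 hr pre-incubation. They then incubate 16 hr at 37C/5% CO2, and fluorescence from LiveBLAzer B/G substrate is measured after 2 hours at room temperature.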
# [3] = biological target: Estrogen receptor beta (Homo sapiens) (UniProt Q92731); experiment: qHTS assay to identify small molecule antagonists of the estrogen receptor beta (ER-beta) signaling pathway (AID 1259378; active = well fitted inhibition curve with a large enough effect in the signal ratio in the repeat runs, not every such curve was filed as active; the % refers to the signal ratio); settings: ER-beta-UAS-bla HEK293T, beta-lactamase FRET ratio, 16 h; series mostly up to 92.4 µM
# In short: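 ER-beta-UAS-bla HEK293T cells in 2% charcoal-stripped FBS medium treated with compound plus 1nM final 17-beta-estradiol for 16 hr at 37C. Beta-lactamase reporter read by FRET substrate fluorescence after 2 hours at room temperature.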
# [4] = qHTS assay to identify small molecule agonists of the androgen receptor (AR) signaling pathway in the presence of an antagonist - cell viability counter screen (AID 1259379); settings: MDA-kb2 viability, CellTiter-Fluor, 16 h; series mostly up to 92.4 µM;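 also: MDA-kb2 human breast cancer cells carrying an MMTV luciferase reporter; nearly all actives have a fitted effect of over 25% in size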
# In short: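 Cytotoxicity is assessed by CellTiter-Fluor in MDA-kb2 cells carrying an MMTV-driven luciferase reporter. Cells receive 3.0uM nilutamide plus compounds at 15 concentrations and incubate 16 hr at 37C without CO2 before fluorescence reading.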
# [5] = qHTS assay to identify small molecule agonists of the estrogen receptor beta (ER-beta) signaling pathway - cell viability counter screen (AID 1259380); settings: ER-beta-bla HEK293T viability, CellTiter-Glo luminescence, 16 h; series mostly up to 92.4 µM; also: nearly all actives have a fitted effect of over 30% in size
# In short: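 Cytotoxicity is measured in parallel with the reporter screen: after 16 hr compound exposure at 37C and a 2 hr LiveBLAzer step, CellTiter-Glo is added to the same ER-beta-UAS-bla HEK293T wells and luminescence read after 30 min.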
# [6] = qHTS assay to identify small molecule antagonists of the estrogen receptor beta (ER-beta) signaling pathway - cell viability counter screen (AID 1259382); settings: ER-beta-UAS-bla HEK293T viability, CellTiter-Glo luminescence, 16 h; series mostly up to 92.4 µM; also: nearly all actives have a fitted effect of over 55% in size
# In short: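 Cytotoxicity counter screen multiplexed with the beta-lactamase antagonist assay: GripTite HEK293T ER-beta-bla cells were treated 16 hr with test chemicals in the presence of 1nM 17-beta-estradiol, and viability was measured by CellTiter-Glo.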
# [7] = qHTS assay to identify small molecule agonists or antagonists of the thyroid stimulating hormone receptor (TSHR) signaling pathway - wild type cell line counter screen (AID 1259384; calls by dose curve); settings: HEK293 wild type, cAMP HTRF counter-screen, active compounds read high; series mostly up to 92.4 µM
# In short: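 Wild-type Hek293 cells, 800/well, 18 h at 37C, then compound with Ro20-1724 for 30 min RT. cAMP by HTRF (cAMP-d2/anti-cAMP cryptate), 1 h RT, fluorescence read. 15 concentrations, triplicates.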
# [8] = biological target: Thyrotropin receptor (Homo sapiens) (UniProt P16473); experiment: qHTS assay to identify small molecule antagonists of the thyroid stimulating hormone receptor (TSHR) signaling pathway (AID 1259385; calls by dose curve; also: nearly all actives have a fitted effect of over 20% in size); settings: TSHR-HEK293 cAMP HTRF, TSH-stimulated antagonist mode; series mostly up to 92.4 µM
# Chain of Thyrotropin receptor (Homo sapiens) (P16473 whole entry, looked up): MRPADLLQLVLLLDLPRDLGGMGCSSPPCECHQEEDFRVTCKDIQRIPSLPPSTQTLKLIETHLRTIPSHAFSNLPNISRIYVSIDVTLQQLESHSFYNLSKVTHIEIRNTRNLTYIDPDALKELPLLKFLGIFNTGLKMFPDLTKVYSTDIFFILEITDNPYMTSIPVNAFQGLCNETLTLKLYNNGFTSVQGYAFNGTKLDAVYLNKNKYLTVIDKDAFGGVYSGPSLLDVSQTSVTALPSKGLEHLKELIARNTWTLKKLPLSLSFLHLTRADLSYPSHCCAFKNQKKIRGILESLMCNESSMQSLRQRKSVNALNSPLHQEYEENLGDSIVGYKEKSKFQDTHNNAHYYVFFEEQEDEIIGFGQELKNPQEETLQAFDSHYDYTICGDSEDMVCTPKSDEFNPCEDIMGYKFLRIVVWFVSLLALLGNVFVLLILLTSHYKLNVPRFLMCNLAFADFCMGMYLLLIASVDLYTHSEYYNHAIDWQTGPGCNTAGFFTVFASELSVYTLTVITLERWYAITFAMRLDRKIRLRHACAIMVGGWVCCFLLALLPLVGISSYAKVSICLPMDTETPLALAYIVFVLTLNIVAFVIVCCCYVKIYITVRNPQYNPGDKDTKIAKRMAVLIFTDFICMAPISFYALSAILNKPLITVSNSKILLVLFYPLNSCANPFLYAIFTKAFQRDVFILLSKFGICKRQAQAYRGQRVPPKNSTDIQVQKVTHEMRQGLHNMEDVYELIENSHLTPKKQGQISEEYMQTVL
# In short: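 TSHR-HEK293 cells (800/well) plated 18 h, then compounds with Ro20-1724 and TSH at 1.5 ng/mL final, 30 min at room temperature. cAMP quantified by HTRF (cAMP-d2/anti-cAMP-cryptate, 1 h); 15 concentrations in triplicate.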
# [9] = qHTS assay to identify small molecule agonists of the estrogen receptor alpha (ER-alpha) signaling pathway in the presence of an antagonist - cell viability counter screen (AID 1259386); settings: VM7Luc4E2 viability, CellTiter-Fluor fluorescence, 22 h; series mostly up to 92.4 µM;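 also: cells exposed to compounds for 22 h at 37 °C before the viability read; nearly all actives have a fitted effect of over 30% in size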
# In short: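 Cytotoxicity was measured in parallel with the ERE-luciferase agonist screen, in the same wells. The cells were VM7Luc4E2, which endogenously express ER-alpha, and treatment was with compounds plus 10.0nM ICI-182,780 for 22hr.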
# [10] = biological target: Progesterone receptor (Homo sapiens) (UniProt P06401); experiment: qHTS assay to identify small molecule agonists of the progesterone receptor (PR) signaling pathway (AID 1346784; calls by dose curve; also: nearly all actives have a fitted effect of over 30% in size); settings: PR-UAS-bla HEK293T, beta-lactamase FRET ratio, 16 h; series mostly up to 92.4 µM
# Chain of Progesterone receptor (Homo sapiens) (P06401 whole entry, looked up): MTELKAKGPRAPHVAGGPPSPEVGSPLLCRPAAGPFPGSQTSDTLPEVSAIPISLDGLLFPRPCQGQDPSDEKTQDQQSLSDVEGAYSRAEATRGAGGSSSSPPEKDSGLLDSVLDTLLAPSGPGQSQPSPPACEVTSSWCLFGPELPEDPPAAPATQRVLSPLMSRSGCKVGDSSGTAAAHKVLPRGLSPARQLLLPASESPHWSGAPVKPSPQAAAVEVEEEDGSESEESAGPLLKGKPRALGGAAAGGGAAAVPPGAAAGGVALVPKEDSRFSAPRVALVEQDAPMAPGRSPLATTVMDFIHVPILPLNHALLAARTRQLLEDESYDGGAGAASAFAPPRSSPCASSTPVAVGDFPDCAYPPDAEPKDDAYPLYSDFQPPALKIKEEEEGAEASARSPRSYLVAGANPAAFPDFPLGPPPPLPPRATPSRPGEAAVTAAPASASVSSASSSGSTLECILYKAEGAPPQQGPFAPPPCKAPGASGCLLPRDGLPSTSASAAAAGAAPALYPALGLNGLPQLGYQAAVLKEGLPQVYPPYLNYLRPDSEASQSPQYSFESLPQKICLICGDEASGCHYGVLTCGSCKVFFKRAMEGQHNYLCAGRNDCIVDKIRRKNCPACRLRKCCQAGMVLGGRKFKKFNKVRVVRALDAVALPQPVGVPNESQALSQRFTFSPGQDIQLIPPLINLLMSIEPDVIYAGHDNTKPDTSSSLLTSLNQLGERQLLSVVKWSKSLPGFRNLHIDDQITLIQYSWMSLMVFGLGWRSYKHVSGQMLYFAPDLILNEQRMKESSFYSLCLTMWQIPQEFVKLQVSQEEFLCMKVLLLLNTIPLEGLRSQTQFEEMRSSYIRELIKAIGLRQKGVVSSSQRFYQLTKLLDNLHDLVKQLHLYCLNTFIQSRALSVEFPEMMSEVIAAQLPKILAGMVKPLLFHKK
# In short: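 Reporter assay, GripTite PR-UAS-bla HEK 293T cells: 16 hr exposure to DMSO-dissolved compounds at 37C, 5% CO2, in steroid-depleted (2% charcoal-stripped FBS) medium; beta-lactamase measured by FRET fluorescence.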
# [11] = biological target: Progesterone receptor (Homo sapiens) (UniProt P06401); experiment: qHTS assay to identify small molecule antagonists of the progesterone receptor (PR) signaling pathway (AID 1346795; active = well fitted inhibition curve with a large enough effect in the signal ratio in the repeat runs, not every such curve was filed as active; the % refers to the signal ratio; also: potency is read from the fitted curve at half-maximal effect); settings: PR-UAS-bla HEK293T, beta-lactamase FRET ratio, 16 h; series mostly up to 92.4 µM
# In short: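 Stimulus R5020 at 1 nM final; cells HEK293T PR-UAS-bla; medium with 2% charcoal-stripped FBS; compound exposure 16 hr at 37C, 5% CO2; detection by FRET beta-lactamase substrate, 2 hr, room temperature.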
# [12] = qHTS assay to identify small molecule antagonists of the progesterone receptor (PR) signaling pathway - cell viability counter screen (AID 1346798); settings: PR-UAS-bla HEK293T viability, CellTiter-Glo luminescence, 16 h; series mostly up to 92.4 µM; also: nearly all actives have a fitted effect of over 50% in size; also: potency is read from the fitted curve at half-maximal effect
# In short: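 In the same plates used for the beta-lactamase readout, cell viability of compound- and R5020-treated PR-UAS-bla HEK293T cells (16 hr, 37C) was assessed by CellTiter-Glo luminescence.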
# [13] = qHTS assay to identify small molecule agonists of the progesterone receptor (PR) signaling pathway - cell viability counter screen (AID 1346799; calls by dose curve; also: nearly all actives have a fitted effect of over 45% in size); settings: PR-UAS-bla HEK293T viability, CellTiter-Glo luminescence, 16 h; series mostly up to 92.4 µM
# In short: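 Multiplexed viability read: CellTiter-Glo luminescence, 30 min RT, following LiveBLAzer FRET measurement on PR-UAS-bla HEK293T cells exposed to compounds 16 hr.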
# [14] = qHTS assay to identify small molecule antagonists of the TGF-beta/Smad signaling pathway - cell viability counter screen (AID 1346824); settings: SBE-bla HEK293T viability, CellTiter-Glo luminescence; series mostly up to 76.8 µM; also: nearly all actives have a fitted effect of over 50% in size
# In short: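 SBE-bla HEK 293T cells, incubated overnight, then compound plus 0.25 ng/mL TGF-beta1 (stock added) for 5 hr at 37 C. Viability was read in the same wells by CellTiter-Glo luminescence after 30 min at room temperature.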
# [15] = qHTS assay to identify small molecule agonists of the TGF-beta/Smad signaling pathway - cell viability counter screen (AID 1346829); settings: SBE-bla HEK293T viability, CellTiter-Glo luminescence, 5 h; series mostly up to 76.8 µM; also: top concentration of the series differs between compounds; nearly all actives have a fitted effect of over 45% in size
# In short: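 SBE-bla HEK 293T cells plated overnight, compound exposure 5 hr at 37 C. Viability read in the same wells by CellTiter-Glo luminescence after 30 min at room temperature, following the beta-lactamase read.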
# [16] = qHTS assay to identify small molecule agonists of the TGF-beta/Smad signaling pathway (AID 1346859; active = well fitted activation curve with a large enough effect in the signal ratio in the repeat runs, not every such curve was filed as active; the % refers to the signal ratio); settings: SBE-bla HEK293T, TGF-beta/Smad beta-lactamase reporter, 5 h; series mostly up to 76.8 µM
# In short: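 Screening used HEK 293T SBE-bla cells at 4,000/well. Test agents: 5 hr, 37 C. Detection: FRET substrate, 2 hr RT, then excitation 405 nm with emissions at 460 and 530 nm.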
# [17] = biological target: Thyrotropin-releasing hormone receptor (Homo sapiens) (UniProt P34981); experiment: qHTS assay to identify small molecule antagonists of the thyrotropin-releasing hormone receptor (TRHR) signaling pathway (AID 1346877; active = well fitted inhibition curve with a large enough effect in the repeat runs, not every such curve was filed as active); settings: TRHR-HEK293, TRH-induced calcium fluorescence, antagonist mode; series mostly up to 51.3 µM
# Chain of Thyrotropin-releasing hormone receptor (Homo sapiens) (P34981 whole entry, looked up): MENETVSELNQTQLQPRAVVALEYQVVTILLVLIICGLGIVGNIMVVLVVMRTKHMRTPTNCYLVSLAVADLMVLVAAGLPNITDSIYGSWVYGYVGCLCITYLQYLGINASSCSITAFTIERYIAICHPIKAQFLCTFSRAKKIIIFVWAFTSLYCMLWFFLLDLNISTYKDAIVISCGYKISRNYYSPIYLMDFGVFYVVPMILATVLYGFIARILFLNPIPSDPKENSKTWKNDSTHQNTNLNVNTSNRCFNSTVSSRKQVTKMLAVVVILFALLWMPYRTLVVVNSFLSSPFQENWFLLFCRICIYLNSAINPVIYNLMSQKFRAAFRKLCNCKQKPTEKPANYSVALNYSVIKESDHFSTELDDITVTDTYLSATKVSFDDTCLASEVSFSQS
# In short: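 Antagonism is measured as suppression of the calcium response to 1 nM TRH in TRHR-HEK293 cells that have been dye-loaded for 2 h at 37 °C after overnight plating. Each compound is tested at 15 concentrations in triplicate.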
# [18] = biological target: Thyrotropin-releasing hormone receptor (Homo sapiens) (UniProt P34981); experiment: qHTS assay to identify small molecule agonists of the thyrotropin-releasing hormone receptor (TRHR) signaling pathway (AID 1346891; calls by dose curve); settings: TRHR-HEK293 calcium fluorescence, agonist mode; series mostly up to 57.6 µM
# In short: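 Readout was intracellular calcium fluorescence in TRHR-Hek293 cells. Cells were incubated 18 h, dye-loaded 2 h at 37 °C, and treated with compound in agonist mode.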
# [19] = biological target: Estrogen receptor (Homo sapiens) (UniProt P03372); experiment: qHTS assay to identify small molecule agonists of the estrogen receptor alpha (ER-alpha) signaling pathway in the presence of an antagonist (AID 1259383; calls by dose curve; also: top concentration of the series differs between compounds; nearly all actives have a fitted effect of over 15% in size); settings: VM7Luc4E2 cells, ERE-luciferase, +ICI-182,780, 22 h; series mostly up to 92.4 µM
# Chain of Estrogen receptor (Homo sapiens) (P03372 whole entry, looked up): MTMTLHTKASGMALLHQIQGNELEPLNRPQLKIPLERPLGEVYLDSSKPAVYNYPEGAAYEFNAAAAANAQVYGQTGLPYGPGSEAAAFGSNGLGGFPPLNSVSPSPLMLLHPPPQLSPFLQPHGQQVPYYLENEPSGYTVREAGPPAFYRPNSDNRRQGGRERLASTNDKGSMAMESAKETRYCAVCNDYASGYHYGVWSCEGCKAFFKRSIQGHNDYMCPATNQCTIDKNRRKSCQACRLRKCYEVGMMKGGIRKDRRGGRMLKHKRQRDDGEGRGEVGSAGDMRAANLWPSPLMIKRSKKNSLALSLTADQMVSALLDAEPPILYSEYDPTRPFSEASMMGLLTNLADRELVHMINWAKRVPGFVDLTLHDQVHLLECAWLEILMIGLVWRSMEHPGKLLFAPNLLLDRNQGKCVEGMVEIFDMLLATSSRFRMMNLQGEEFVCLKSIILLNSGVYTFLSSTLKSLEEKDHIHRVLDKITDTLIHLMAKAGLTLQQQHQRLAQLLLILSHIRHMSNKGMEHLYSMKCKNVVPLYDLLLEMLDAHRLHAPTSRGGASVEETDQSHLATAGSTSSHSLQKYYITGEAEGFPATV
# In short: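 Agonist-mode confirmation in the presence of the ER antagonist ICI-182,780 at 10.0nM final. Breast-derived VM7Luc4E2 reporter cells were exposed to compounds for 22hr, and ERE-driven luciferase was quantified by luminescence.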
# [20] = biological target: Androgen receptor (Homo sapiens) (UniProt P10275); experiment: qHTS assay to identify small molecule agonists of the androgen receptor (AR) signaling pathway in the presence of an antagonist (AID 1259381; calls by dose curve; also: nearly all actives have a fitted effect of over 15% in size); settings: MDA-kb2 MMTV-luciferase, AR agonist + nilutamide, 16 h; series mostly up to 92.4 µM
# Chain of Androgen receptor (Homo sapiens) (P10275 whole entry, looked up): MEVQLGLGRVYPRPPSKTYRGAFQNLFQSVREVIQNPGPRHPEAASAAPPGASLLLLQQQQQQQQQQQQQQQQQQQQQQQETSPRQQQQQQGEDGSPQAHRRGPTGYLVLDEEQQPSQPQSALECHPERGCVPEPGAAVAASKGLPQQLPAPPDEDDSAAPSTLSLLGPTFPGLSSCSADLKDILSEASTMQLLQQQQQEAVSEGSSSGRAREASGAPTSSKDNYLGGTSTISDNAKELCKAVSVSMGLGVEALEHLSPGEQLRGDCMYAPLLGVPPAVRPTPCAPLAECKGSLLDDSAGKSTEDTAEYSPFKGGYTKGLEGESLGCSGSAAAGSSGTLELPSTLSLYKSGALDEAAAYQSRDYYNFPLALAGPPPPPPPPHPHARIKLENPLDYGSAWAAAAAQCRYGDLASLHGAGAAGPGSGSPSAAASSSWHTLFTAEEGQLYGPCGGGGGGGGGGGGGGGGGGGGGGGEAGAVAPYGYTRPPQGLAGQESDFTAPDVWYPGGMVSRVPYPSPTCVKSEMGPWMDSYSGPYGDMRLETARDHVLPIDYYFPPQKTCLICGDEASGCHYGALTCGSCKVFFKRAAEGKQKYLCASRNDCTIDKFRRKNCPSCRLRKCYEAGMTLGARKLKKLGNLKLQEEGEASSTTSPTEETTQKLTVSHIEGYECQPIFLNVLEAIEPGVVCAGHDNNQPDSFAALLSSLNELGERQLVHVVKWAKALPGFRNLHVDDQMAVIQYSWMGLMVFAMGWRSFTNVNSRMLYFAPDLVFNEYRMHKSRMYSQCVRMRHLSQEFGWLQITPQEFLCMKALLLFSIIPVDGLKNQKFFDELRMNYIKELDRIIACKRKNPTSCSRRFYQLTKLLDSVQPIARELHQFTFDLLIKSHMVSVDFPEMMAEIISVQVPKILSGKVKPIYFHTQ
# In short: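 Agonist-mode confirmation screen: human MDA-kb2 cells stably expressing luciferase under an MMTV promoter bearing AR and GR response elements, co-treated with 3.0uM nilutamide (final). Luminescence measured after 16hr compound incubation.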
SMILES,Potency [1],Potency [2],outcome [3],Potency [4],Potency [5],Potency [6],outcome [7],outcome [8],Potency [9],Potency [10],Potency [11],Potency [12],Potency [13],outcome [14],Potency [15],outcome [16],Potency [17],outcome [18],Potency [19],Potency [20]
ClCCCCl,inactive,inactive,inactive,inactive,inactive,inactive,inactive,inactive,inactive,inactive,inactive,inactive,inactive,inactive,inactive,inactive,inactive,inactive,,
CCCCCCC1CCOC1=O (configuration not stated),inactive,inactive,inactive,inactive,inactive,inactive,inactive,inactive,inactive,inactive,inactive,inactive,inactive,inactive,inactive,inactive,inactive,inactive,,
C=CC=O,inactive,inactive,inactive,inactive,inactive,inactive,inactive,inactive,inactive,inactive,inactive,inactive,inactive,inactive,inactive,inactive,inactive,inactive,,
CCCCCCCCBr,inactive,inactive,inactive,inactive,inactive,inactive,inactive,inactive,inactive,inactive,inactive,inactive,inactive,inactive,inactive,inactive,inactive,inactive,,
Cc1ccc2cc(C)ccc2c1,inactive,inactive,inactive,inactive,inactive,inactive,,,inactive,inactive,inactive,inactive,inactive,inactive,inactive,inactive,inactive,inactive,,
O=c1[nH]oc2c1CCNC2,inactive,inactive,inactive,inactive,,inactive,inactive,inactive,inactive,inactive,inactive,inactive,inactive,inactive,inactive,inactive,,,inactive,
CC[C@@H](CO)NC(=O)[C@@H]1C=C2c3cccc4c3c(cn4C)C[C@H]2N(C)C1,inactive,inactive,inactive,inactive,inactive,inactive,,,,inactive,inactive,inactive,inactive,inactive,inactive,inactive,inactive,inactive,inactive,
BrCC1CO1 (configuration not stated),inactive,inactive,inactive,inactive,inactive,inactive,,,,inactive,inactive,inactive,,inactive,inactive,inactive,inactive,inactive,inactive,
ClCCCCCCCl,inactive,inactive,inactive,inactive,inactive,inactive,inactive,inactive,inactive,inactive,inactive,,inactive,inactive,inactive,inactive,inactive,inactive,,
C=C1CC[C@@]2(O)[C@H]3Cc4ccc(O)c5c4[C@@]2(CCN3CC2CC2)[C@H]1O5,inactive,inactive,inactive,inactive,,inactive,inactive,inactive,inactive,inactive,inactive,2.98 µM (active),inactive,inactive,inactive,inactive,inactive,inactive,,
CNC(=O)O/N=C(/CSC)C(C)(C)C,inactive,,,inactive,inactive,inactive,inactive,inactive,,,,inactive,inactive,inactive,inactive,inactive,inactive,inactive,inactive,inactive
CCC1(c2ccccc2)C(=O)N(COC)C(=O)N(COC)C1=O,inactive,,,inactive,inactive,inactive,inactive,,inactive,inactive,inactive,inactive,inactive,inactive,inactive,inactive,inactive,inactive,,inactive
O=S1(=O)OCCO1,inactive,,,inactive,inactive,inactive,inactive,inactive,,inactive,inactive,inactive,inactive,inactive,inactive,inactive,inactive,inactive,,inactive
COc1cc(CCN)cc(OC)c1OC,inactive,inactive,,inactive,inactive,inactive,inactive,inactive,inactive,inactive,inactive,,inactive,inactive,inactive,inactive,,,inactive,
Oc1ccc2c3c1O[C@H]1[C@@H](O)C=C[C@H]4[C@@H](C2)NCC[C@@]341,1.99 µM (active),inactive,,inactive,inactive,inactive,inactive,,,inactive,inactive,,,inactive,inactive,inactive,,,,
CCOC(=O)C(SP(=S)(OC)OC)c1ccccc1 (configuration not stated),inactive,inactive,,inactive,inactive,inactive,inactive,inactive,inactive,inactive,48.6 µM (active),inactive,inactive,,inactive,inactive,inactive,inactive,,
N=C(N)[Se],inactive,,inactive,inactive,,inactive,inactive,inactive,,inactive,inactive,inactive,inactive,inactive,inactive,inactive,,,inactive,
